Activity calls are given as the source filed them. Unless noted, how the calls were made is not given here.

Nine compounds from PubChem BioAssay can be followed below.

Experiment [1] is described as follows: HepG2 liver cancer cell viability effects, profiling panel, resazurin fluorescence, 24 h, PK04 Diversity Set (AID 1172). To be noted: higher = more signal.
A short description of experiment [2]: basal S. cerevisiae growth modulation, no modifier, primary screen, OD600, strain BY4716, 24 h, basal condition (AID 1173). To be noted: OD600, 24 h, higher = more signal, called active from +8 up or from −8 down.
Experiment [3] is described as follows: MM1S myeloma cell viability, profiling panel, resazurin fluorescence, basal, 24 h, PK04 Diversity Set (AID 1174).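 Further: MM1S multiple myeloma cell line.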 Conditions: higher = more signal, called active from +8 up or from −8 down.
Experiment [4] deals with Dihydroorotate dehydrogenase (quinone), mitochondrial (Plasmodium falciparum (isolate 3D7)) (UniProt Q08210). Put plainly: PfDHODH enzyme inhibitors, primary screen, biochemical, C-terminal His tag, absorbance 600 nm (AID 1175).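 Further: recombinant parasite enzyme with a five histidine tag at its C terminus.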 To be noted: DCIP absorbance 600 nm, higher = more signal, called active from +8 up or from −8 down.
Experiment [5] is described as follows: P. aeruginosa biofilm formation inhibitors, primary screen, strain PAO1, LB-PBS medium, absorbance 600 nm (AID 1176). To be noted: P. aeruginosa PAO1 growth/biofilm, A600, 12 h; higher = more signal.
The nature of experiment [6]: S. cerevisiae RM11-1a growth modifiers, primary screen, strain RM11-1a, OD600, basal, 24 h (AID 1177).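 Further: cultures grown under basal conditions with no added stressor.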 To be noted: OD600, 24 h, higher = more signal, called active from +8 up or from −8 down.
Experiment [7] in a line: E. coli acrAB mutant growth effects, primary screen, E. coli filamentation inducers, strain DRC39, OD650, 24 h (AID 1178).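 Further: growth measured as culture turbidity by optical density at 650 nm.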 Conditions: higher = more signal, called active from +8 up or from −8 down.
Experiment [8] in a line: E. coli acrAB mutant growth effects, primary screen, E. coli filamentation inducers, strain DRC39, OD650, 48 h (AID 1179).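 Further: screen aims at cell division blockers that make cells filament.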 Conditions: E. coli DRC39 delta-acrAB growth, higher = more signal, called active from +8 up or from −8 down.
Experiment [9] is described as follows: RPMI8226 myeloma cell viability, profiling panel, resazurin fluorescence, basal, 24 h, PK04 Diversity Set (AID 1180).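 Further: RPMI8826 multiple myeloma cell line at 5000 cells per well.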 Conditions: higher = more signal.
Experiment [10] addresses E3 ubiquitin-protein ligase XIAP (Homo sapiens) (UniProt P98170). Nature of the experiment: XIAP binders, primary screen, biophysical, small-molecule microarray, fluorescence 635 nm (AID 1181).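 Further: score merges 667 nm emission and signal to noise over triplicate slides.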 To be noted: small-molecule microarray binding, higher = more signal.
Experiment [11] relates to XIP peptide (Xip251-270) binding. Nature of the experiment: small-molecule binders of XIP peptide, primary screen, biochemical, small-molecule microarray, fluorescence 635/667 nm, 0.1 µg/mL protein (AID 1182). To be noted: fluorescent protein binding, 635 nm, higher = more signal, called active from +8 up or from −8 down.
Experiment [12] deals with XIP peptide (Xip251-270). Put plainly: small-molecule binders of XIP peptide, primary screen, biochemical, small-molecule microarray, fluorescence 635/667 nm, 0.5 µg/mL protein (AID 1183). To be noted: small-molecule microarray binding, fluorescence 635 nm; higher = more signal.
Experiment [13] is described as follows: Plasmodium falciparum growth inhibition, primary screen, strain 3D7, DAPI fluorescence, 100 nL (AID 1184).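 Further: parasites grown inside human red blood cells in medium with human serum.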 To be noted: P. falciparum 3D7 growth, 3 d, higher = more signal.
Experiment [14] addresses Homeobox protein Hox-A13 (Mus musculus) (UniProt Q62424). Nature of the experiment: inhibitors of HoxA13-DNA binding, primary screen, biochemical, fluorescence polarization, labeled oligonucleotide (AID 1185). To be noted: 15 min, higher = more signal, called active from +8 up or from −8 down.
Experiment [15] in a line: inhibitors of hydroxyurea-induced Chk1 phosphorylation, primary screen, imaging, HeLa, phospho-Chk1 antibody, percent positive cells (AID 1186). To be noted: hydroxyurea-induced phospho-Chk1 immunofluorescence imaging, higher = more signal.
Experiment [16] is described as follows: inhibitors of hydroxyurea-induced Chk1 phosphorylation, primary screen, imaging, HeLa, phospho-Chk1 nuclear intensity (AID 1187). To be noted: hydroxyurea-induced phospho-Chk1 immunofluorescence imaging, higher = more signal.

Sequence of E3 ubiquitin-protein ligase XIAP (Homo sapiens) (P98170 whole entry, looked up): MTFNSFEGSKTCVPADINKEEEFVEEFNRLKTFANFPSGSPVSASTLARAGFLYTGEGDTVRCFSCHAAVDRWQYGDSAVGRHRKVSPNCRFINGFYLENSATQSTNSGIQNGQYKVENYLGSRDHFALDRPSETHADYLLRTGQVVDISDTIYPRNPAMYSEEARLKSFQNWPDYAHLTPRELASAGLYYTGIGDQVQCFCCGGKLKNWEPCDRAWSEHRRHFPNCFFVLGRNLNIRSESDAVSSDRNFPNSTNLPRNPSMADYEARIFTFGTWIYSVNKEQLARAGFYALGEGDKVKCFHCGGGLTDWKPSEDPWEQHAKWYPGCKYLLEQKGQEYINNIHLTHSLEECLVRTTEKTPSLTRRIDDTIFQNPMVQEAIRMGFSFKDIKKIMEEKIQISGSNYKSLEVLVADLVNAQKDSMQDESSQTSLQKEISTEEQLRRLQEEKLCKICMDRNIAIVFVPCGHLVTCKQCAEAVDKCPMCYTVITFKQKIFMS
Sequence of Dihydroorotate dehydrogenase (quinone), mitochondrial (Plasmodium falciparum (isolate 3D7)) (Q08210 whole entry, looked up): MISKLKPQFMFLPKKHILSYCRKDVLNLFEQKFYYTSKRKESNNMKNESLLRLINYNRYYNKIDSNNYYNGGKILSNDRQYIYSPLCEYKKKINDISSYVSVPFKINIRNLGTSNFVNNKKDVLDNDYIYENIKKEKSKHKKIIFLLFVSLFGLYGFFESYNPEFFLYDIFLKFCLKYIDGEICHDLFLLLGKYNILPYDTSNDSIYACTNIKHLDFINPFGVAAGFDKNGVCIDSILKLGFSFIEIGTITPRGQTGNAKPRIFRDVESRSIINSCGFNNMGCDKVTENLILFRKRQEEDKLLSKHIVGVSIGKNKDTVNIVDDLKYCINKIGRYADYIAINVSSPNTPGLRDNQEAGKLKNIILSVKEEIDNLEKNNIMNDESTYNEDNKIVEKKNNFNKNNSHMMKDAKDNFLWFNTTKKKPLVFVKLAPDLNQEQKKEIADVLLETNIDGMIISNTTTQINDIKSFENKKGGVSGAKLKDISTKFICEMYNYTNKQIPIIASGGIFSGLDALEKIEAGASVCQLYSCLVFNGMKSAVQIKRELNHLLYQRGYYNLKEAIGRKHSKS
Sequence of Homeobox protein Hox-A13 (Mus musculus) (Q62424 whole entry, looked up): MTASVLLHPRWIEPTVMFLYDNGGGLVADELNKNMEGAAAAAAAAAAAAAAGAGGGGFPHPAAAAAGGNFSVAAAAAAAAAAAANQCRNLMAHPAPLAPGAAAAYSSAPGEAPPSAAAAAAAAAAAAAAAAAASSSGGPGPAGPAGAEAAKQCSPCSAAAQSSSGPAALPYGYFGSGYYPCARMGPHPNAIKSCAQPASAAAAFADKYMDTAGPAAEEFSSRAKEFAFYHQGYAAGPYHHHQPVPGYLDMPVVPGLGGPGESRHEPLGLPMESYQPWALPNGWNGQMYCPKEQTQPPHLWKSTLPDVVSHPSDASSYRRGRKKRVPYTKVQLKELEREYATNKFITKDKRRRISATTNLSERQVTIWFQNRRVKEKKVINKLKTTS

On to `O=C(NCCN1CCOCC1)[C@@H]1c2ccccc2C(=O)N(Cc2cc(F)cc(C(F)(F)F)c2)[C@H]1c1ccc(CO)cc1`, for which the z-score in [1] was -0.375; in experiment [2], -0.191 (inactive); in experiment [3], 0.362 (inactive); in experiment [5], -0.0807 (inactive); in [6], -0.64 (inactive); in [7] it was 0.552 (inactive). Besides, the z-score was -0.232 (inactive) in experiment [8]; 0.419 in experiment [9]; 0.0111 in experiment [13]; -4.42 (inactive) in experiment [14]; -0.189 (inactive) in experiment [15]; -0.151 (inactive) in [16]. The composite z-score in experiment [4] was -0.517 (inactive); in experiment [10], 0.0451; in [11], 0.376 (inactive); in [12] it was 0.372.

Turning to `O=C(N1CCCCC1)[C@]1(CCS(=O)(=O)c2ccccc2)N=C(c2ccc(OCCCO)cc2)O[C@@H]1c1ccccc1`, the z-score was 0.0192 in experiment [1]; -0.678 (inactive) in [2]; -2.49 (inactive) in experiment [3]; -0.345 (inactive) in [5]; 0.525 (inactive) in [6]; 0.779 (inactive) in experiment [7]. Also, the z-score in [8] was -0.385 (inactive); in experiment [9] it was -1.61; in [13], -2.79; in [14] it was -5.68 (inactive); in [15] it was -0.599 (inactive); in [16], -1 (inactive). Besides, the composite z-score was 0.813 (inactive) in experiment [4], 0.0257 in experiment [10], 1.29 (inactive) in [11] and 0.75 in experiment [12].

As to `COC(=O)[C@@]1(Cc2ccc(OC)cc2)[C@H]2c3cc(C(=O)N4CCCC4)n(CCc4ccccn4)c3C[C@H]2CN1C(=O)c1ccccc1`, the z-score in [1] is -0.608; in [2], 1.17 (inactive); in [3], -1.55 (inactive); in experiment [5], 1.5 (inactive); in [6], 0.664 (inactive); in [7], -0.784 (inactive). In addition, the z-score in [8] is -0.912 (inactive); in [9], -2.73; in experiment [13] it was -1.77; in experiment [14], -5.3 (inactive); in experiment [15] it was -0.235 (inactive); in [16], -0.224 (inactive). For the same compound, the composite z-score in experiment [4] is -0.362 (inactive); in [10] it was 0.0976; in experiment [11], 0.679 (inactive); in [12], 0.864.

For the compound `O=C1C[C@@](C(=O)O)(c2ccc([N+](=O)[O-])cc2)[C@@H](c2ccc(CO)cc2I)N1C1CCCCC1`, the z-score in experiment [1] is 0.0536; in experiment [2], -5.06 (inactive); in experiment [3], -1.62 (inactive); in [5] it was 1.16 (inactive); in experiment [6] it was -1.01 (inactive); in experiment [7] it was 1.39 (inactive). For the same compound, the z-score is 0.466 (inactive) in [8]; -1.57 in [9]; -2.01 in experiment [13]; -6.2 (inactive) in experiment [14]; -0.195 (inactive) in [15]; 0.201 (inactive) in experiment [16]. Moreover, the composite z-score in experiment [4] is -1.68 (inactive); in experiment [10], -0.289; in [11] it was -0.183 (inactive); in experiment [12], 0.553.

`O=C1C2C=CC(C(O)c3cccc4ccccc34)N(n3cnnc3)C2C(=O)N1Cc1ccccc1` (centres undefined): the z-score was -0.447 in experiment [1]; -17.4 (active) in experiment [2]; -1.24 (inactive) in experiment [3]; -0.128 (inactive) in experiment [5]; -23.2 (active) in experiment [6]; -1.24 (inactive) in experiment [7]. Besides, the z-score in experiment [8] is -1.14 (inactive); in experiment [9], -1.07; in experiment [13] it was -0.206; in experiment [14], -1.86 (inactive); in experiment [15], 0.993 (inactive); in experiment [16] it was -0.055 (inactive). Also, the composite z-score in experiment [4] was -2.08 (inactive); in [10], -0.0421; in experiment [11] it was -0.0195 (inactive); in experiment [12], -0.633.

With `O=C1NC(=O)C2C1C=CC(C(O)c1cccs1)N2Nc1ccccn1` (centres undefined), the z-score in experiment [1] was -0.687; in experiment [2], 0.0408 (inactive); in experiment [3], -1.71 (inactive); in experiment [5], 0.916 (inactive); in [6], 0.623 (inactive); in experiment [7] it was -0.0795 (inactive). In addition, the z-score in [8] was 0.0691 (inactive); in experiment [9] it was 0.398; in experiment [13], 0.197; in [14], -5.03 (inactive); in experiment [15] it was -0.0367 (inactive); in experiment [16], -0.263 (inactive). For the same compound, the composite z-score in experiment [4] is 0.566 (inactive); in [10] it was 0.174; in [11], 1.43 (inactive); in experiment [12], 0.438.

For the compound `COCCOC(=O)N1C(=O)[C@@]2(c3cc(C#CCC(C(=O)OC)C(=O)OC)ccc31)[C@H](c1ccc(OCCO)cc1)N1[C@H](c3ccccc3)[C@H](c3ccccc3)OC(=O)[C@H]1[C@@H]2C(=O)NC[C@H](O)c1ccccc1`, the z-score in [1] was 0.11; in [2] it was 2.19 (inactive); in experiment [3], 0.241 (inactive); in experiment [5], 2.7 (inactive); in experiment [6], 3.3 (inactive); in [7] it was 0.732 (inactive). Also, the z-score in experiment [8] was 0.855 (inactive); in experiment [9], -0.957; in [13] it was -2.16; in experiment [14], 0.738 (inactive); in [15] it was -0.411 (inactive); in experiment [16] it was -0.397 (inactive). Besides, the composite z-score was 0.0044 (inactive) in experiment [4], 0.19 in experiment [10], 0.234 (inactive) in experiment [11] and 0.851 in [12].

Regarding `O=C1OCC=C[C@H]2OC34C=CCN(Cc5ccccc5)C(=O)[C@H]3N(CCCO)C(=O)[C@@H]4[C@@H]12` (some centres undefined), the z-score in experiment [1] was 0.0395; in [2], -0.616 (inactive); in [3], -0.0608 (inactive); in [5] it was -0.0963 (inactive); in experiment [6], 0.242 (inactive); in experiment [7], -0.658 (inactive). Moreover, the z-score in experiment [8] was 0.122 (inactive); in [9] it was -0.0906; in experiment [13], -1.89; in experiment [14], -4.31 (inactive); in experiment [15] it was -1.44 (inactive); in experiment [16] it was -0.938 (inactive). In addition, the composite z-score in experiment [4] was -1.55 (inactive); in [10], 0.643; in experiment [11], 1.09 (inactive); in experiment [12] it was 0.212.

With `CN1C(=O)C2C=CC(C(O)C(C)(C)C)N(Nc3ccccc3)C2C1=O` (centres undefined), the z-score is -0.376 in experiment [1]; 0.66 (inactive) in [2]; -0.281 (inactive) in [3]; 0.695 (inactive) in experiment [5]; 0.0609 (inactive) in experiment [6]; -0.568 (inactive) in [7]. The z-score is 0.108 (inactive) in experiment [8]; -0.444 in experiment [9]; 0.987 in experiment [13]; -0.565 (inactive) in experiment [14]; -0.415 (inactive) in experiment [15]; -0.815 (inactive) in experiment [16]. Besides, the composite z-score was -0.702 (inactive) in experiment [4], 0.621 in [10], 0.127 (inactive) in experiment [11] and 0.403 in experiment [12].
